{"source": "the supplement of paper PMC12282887", "assay_in_all_cases": "promoter activity interaction Z-score (Lux/OD deviation from empty-vector control); higher = stronger promoter induction by the compound", "key": {"[1]": {"system": "E. coli BW25113 acrABp lux reporter", "outline": "(§1)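 Low-copy luxCDABE promoter reporters were carried by E. coli BW25113, either wild type or lacking one of three genes, grown in 40 µl LB Lennox in 384-well plates at 37°C. Each compound was run at four 1:2 dilutions in biological duplicates, with OD600 and luminescence read every 30 min for 12 h. Integration used 0–8 h for wild type and 1–9 h for deletion strains, and wells under 10% of the median growth value were removed. Luminescence normalised to growth was fitted against a control, and the Z-transformed residual is the score.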"}, "[2]": {"system": "E. coli BW25113 marRABp lux reporter", "outline": "as §1"}, "[3]": {"system": "E. coli BW25113 micFp lux reporter", "outline": "as §1"}, "[4]": {"system": "E. coli BW25113 ompFp lux reporter", "outline": "as §1"}, "[5]": {"system": "E. coli BW25113 robp lux reporter", "outline": "as §1"}, "[6]": {"system": "E. coli BW25113 soxSp lux reporter", "outline": "as §1"}, "[7]": {"system": "E. coli BW25113 tolCp lux reporter", "outline": "as §1"}, "[8]": {"settings": "0.62 µg/ml, genetic background: wild type"}, "[9]": {"settings": "0.62 µg/ml, genetic background: ΔmarA"}, "[10]": {"settings": "0.62 µg/ml, genetic background: Δrob"}, "[11]": {"settings": "0.62 µg/ml, genetic background: ΔsoxS"}, "[12]": {"settings": "1.2 µg/ml, genetic background: wild type"}, "[13]": {"settings": "2.5 µg/ml, genetic background: wild type"}, "[14]": {"settings": "0.0045 µg/ml, genetic background: wild type"}, "[15]": {"settings": "0.0045 µg/ml, genetic background: ΔmarA"}, "[16]": {"settings": "0.0045 µg/ml, genetic background: Δrob"}, "[17]": {"settings": "0.0045 µg/ml, genetic background: ΔsoxS"}, "[18]": {"settings": "0.009 µg/ml, genetic background: wild type"}, "[19]": {"settings": "0.009 µg/ml, genetic background: ΔmarA"}, "[20]": {"settings": "0.009 µg/ml, genetic background: Δrob"}, "[21]": {"settings": "0.009 µg/ml, genetic background: ΔsoxS"}}, "note": "± gives the standard deviation of the averaged measurements."}
{"smiles": "CC(=O)C(NC(=O)C(C)C(O)C(C)NC(=O)C(NC(=O)c1nc(C(CC(N)=O)NCC(N)C(N)=O)nc(N)c1C)C(O[C@@H]1O[C@@H](CO)[C@@H](O)[C@H](O)[C@]1(C)O[C@@H]1OC(CO)[C@H](O)[C@](O)(C(N)=O)[C@H]1O)c1cnc[nH]1)C(=O)NCCC1=NC(c2nc(C(N)=O)cs2)CS1", "note": "(stereo not given in full) [Phleomycin]", "values": [{"measurement": "promoter activity interaction Z-score", "setting": "[1]; [8]", "value": "1.07 ± 0.23"}, {"measurement": "promoter activity interaction Z-score", "setting": "[1]; [9]", "value": "-0.273 ± 0.32"}, {"measurement": "promoter activity interaction Z-score", "setting": "[1]; [10]", "value": 1.04}, {"measurement": "promoter activity interaction Z-score", "setting": "[1]; [11]", "value": "0.298 ± 1.3"}, {"measurement": "promoter activity interaction Z-score", "setting": "[1]; [12]", "value": 2.12}, {"measurement": "promoter activity interaction Z-score", "setting": "[2]; [8]", "value": "1.05 ± 0.22"}, {"measurement": "promoter activity interaction Z-score", "setting": "[2]; [9]", "value": 2.57}, {"measurement": "promoter activity interaction Z-score", "setting": "[2]; [10]", "value": 1.98}, {"measurement": "promoter activity interaction Z-score", "setting": "[2]; [11]", "value": 1.57}, {"measurement": "promoter activity interaction Z-score", "setting": "[2]; [12]", "value": "2.71 ± 0.25"}, {"measurement": "promoter activity interaction Z-score", "setting": "[3]; [8]", "value": "-0.476 ± 0.019"}, {"measurement": "promoter activity interaction Z-score", "setting": "[3]; [9]", "value": "-0.254 ± 0.023"}, {"measurement": "promoter activity interaction Z-score", "setting": "[3]; [10]", "value": "-0.0516 ± 0.18"}, {"measurement": "promoter activity interaction Z-score", "setting": "[3]; [11]", "value": "-0.651 ± 0.16"}, {"measurement": "promoter activity interaction Z-score", "setting": "[3]; [12]", "value": "-1.14 ± 0.14"}, {"measurement": "promoter activity interaction Z-score", "setting": "[3]; [13]", "value": "-0.981 ± 0.31"}, {"measurement": "promoter activity interaction Z-score", "setting": "[4]; [8]", "value": "1.83 ± 0.41"}, {"measurement": "promoter activity interaction Z-score", "setting": "[4]; [9]", "value": "0.799 ± 2"}, {"measurement": "promoter activity interaction Z-score", "setting": "[4]; [10]", "value": -0.998}, {"measurement": "promoter activity interaction Z-score", "setting": "[4]; [11]", "value": "1.46 ± 2.8"}, {"measurement": "promoter activity interaction Z-score", "setting": "[4]; [12]", "value": -0.554}, {"measurement": "promoter activity interaction Z-score", "setting": "[5]; [8]", "value": "-0.5306 ± 0.0049"}, {"measurement": "promoter activity interaction Z-score", "setting": "[5]; [9]", "value": "-0.313 ± 0.067"}, {"measurement": "promoter activity interaction Z-score", "setting": "[5]; [10]", "value": -1.12}, {"measurement": "promoter activity interaction Z-score", "setting": "[5]; [11]", "value": "-0.519 ± 0.41"}, {"measurement": "promoter activity interaction Z-score", "setting": "[5]; [12]", "value": "-0.94 ± 0.28"}, {"measurement": "promoter activity interaction Z-score", "setting": "[6]; [8]", "value": "0.286 ± 0.032"}, {"measurement": "promoter activity interaction Z-score", "setting": "[6]; [9]", "value": "-0.0997 ± 0.0027"}, {"measurement": "promoter activity interaction Z-score", "setting": "[6]; [10]", "value": "-0.106 ± 0.024"}, {"measurement": "promoter activity interaction Z-score", "setting": "[6]; [11]", "value": "3.11 ± 2.5"}, {"measurement": "promoter activity interaction Z-score", "setting": "[6]; [12]", "value": "-0.481 ± 0.012"}, {"measurement": "promoter activity interaction Z-score", "setting": "[6]; [13]", "value": "-0.666 ± 0.31"}, {"measurement": "promoter activity interaction Z-score", "setting": "[7]; [8]", "value": "-0.425 ± 0.84"}, {"measurement": "promoter activity interaction Z-score", "setting": "[7]; [9]", "value": "-0.832 ± 0.55"}, {"measurement": "promoter activity interaction Z-score", "setting": "[7]; [10]", "value": "-0.362 ± 0.33"}, {"measurement": "promoter activity interaction Z-score", "setting": "[7]; [11]", "value": "0.481 ± 0.63"}, {"measurement": "promoter activity interaction Z-score", "setting": "[7]; [12]", "value": "-0.433 ± 0.62"}, {"measurement": "promoter activity interaction Z-score", "setting": "[7]; [13]", "value": "-1.33 ± 1.2"}]}
{"smiles": "C[C@H]1COc2c(N3CCN(C)CC3)c(F)cc3c(=O)c(C(=O)O)cn1c23", "note": "[Levofloxacin]", "values": [{"measurement": "promoter activity interaction Z-score", "setting": "[1]; [14]", "value": "0.161 ± 0.16"}, {"measurement": "promoter activity interaction Z-score", "setting": "[1]; [15]", "value": "1.19 ± 0.57"}, {"measurement": "promoter activity interaction Z-score", "setting": "[1]; [16]", "value": "0.765 ± 0.3"}, {"measurement": "promoter activity interaction Z-score", "setting": "[1]; [17]", "value": "0.13 ± 0.43"}, {"measurement": "promoter activity interaction Z-score", "setting": "[1]; [18]", "value": "1.49 ± 0.47"}, {"measurement": "promoter activity interaction Z-score", "setting": "[1]; [19]", "value": "3.65 ± 2.5"}, {"measurement": "promoter activity interaction Z-score", "setting": "[1]; [20]", "value": 3}, {"measurement": "promoter activity interaction Z-score", "setting": "[1]; [21]", "value": "0.933 ± 0.088"}, {"measurement": "promoter activity interaction Z-score", "setting": "[3]; [14]", "value": "-0.267 ± 0.3"}, {"measurement": "promoter activity interaction Z-score", "setting": "[3]; [15]", "value": "0.407 ± 0.14"}, {"measurement": "promoter activity interaction Z-score", "setting": "[3]; [16]", "value": "0.249 ± 0.18"}, {"measurement": "promoter activity interaction Z-score", "setting": "[3]; [17]", "value": "0.076 ± 0.062"}, {"measurement": "promoter activity interaction Z-score", "setting": "[3]; [18]", "value": "0.268 ± 0.26"}, {"measurement": "promoter activity interaction Z-score", "setting": "[3]; [19]", "value": "0.154 ± 0.1"}, {"measurement": "promoter activity interaction Z-score", "setting": "[3]; [20]", "value": -0.048}, {"measurement": "promoter activity interaction Z-score", "setting": "[3]; [21]", "value": "0.58 ± 0.097"}, {"measurement": "promoter activity interaction Z-score", "setting": "[4]; [14]", "value": "0.0942 ± 0.084"}, {"measurement": "promoter activity interaction Z-score", "setting": "[4]; [15]", "value": "0.337 ± 0.47"}, {"measurement": "promoter activity interaction Z-score", "setting": "[4]; [16]", "value": "0.283 ± 0.32"}, {"measurement": "promoter activity interaction Z-score", "setting": "[4]; [17]", "value": "0.00971 ± 0.41"}, {"measurement": "promoter activity interaction Z-score", "setting": "[4]; [18]", "value": "0.729 ± 0.33"}, {"measurement": "promoter activity interaction Z-score", "setting": "[4]; [19]", "value": "1.02 ± 1.5"}, {"measurement": "promoter activity interaction Z-score", "setting": "[4]; [21]", "value": "2.15 ± 2.1"}, {"measurement": "promoter activity interaction Z-score", "setting": "[5]; [14]", "value": "0.859 ± 0.36"}, {"measurement": "promoter activity interaction Z-score", "setting": "[5]; [15]", "value": "0.95 ± 0.41"}, {"measurement": "promoter activity interaction Z-score", "setting": "[5]; [16]", "value": "-0.178 ± 0.062"}, {"measurement": "promoter activity interaction Z-score", "setting": "[5]; [17]", "value": "0.248 ± 0.29"}, {"measurement": "promoter activity interaction Z-score", "setting": "[5]; [18]", "value": "-0.182 ± 0.079"}, {"measurement": "promoter activity interaction Z-score", "setting": "[5]; [19]", "value": "0.841 ± 0.84"}, {"measurement": "promoter activity interaction Z-score", "setting": "[5]; [20]", "value": 0.348}, {"measurement": "promoter activity interaction Z-score", "setting": "[5]; [21]", "value": "-0.154 ± 1.2"}, {"measurement": "promoter activity interaction Z-score", "setting": "[6]; [14]", "value": "-0.114 ± 0.024"}, {"measurement": "promoter activity interaction Z-score", "setting": "[6]; [15]", "value": "0.133 ± 0.013"}, {"measurement": "promoter activity interaction Z-score", "setting": "[6]; [16]", "value": "-0.071 ± 0.15"}, {"measurement": "promoter activity interaction Z-score", "setting": "[6]; [17]", "value": "0.197 ± 0.43"}, {"measurement": "promoter activity interaction Z-score", "setting": "[6]; [18]", "value": "0.185 ± 0.047"}, {"measurement": "promoter activity interaction Z-score", "setting": "[6]; [19]", "value": "0.0863 ± 0.079"}, {"measurement": "promoter activity interaction Z-score", "setting": "[6]; [20]", "value": "-0.0469 ± 0.15"}, {"measurement": "promoter activity interaction Z-score", "setting": "[6]; [21]", "value": "2.32 ± 0.6"}, {"measurement": "promoter activity interaction Z-score", "setting": "[7]; [14]", "value": "-0.228 ± 1.2"}, {"measurement": "promoter activity interaction Z-score", "setting": "[7]; [15]", "value": "0.741 ± 0.18"}, {"measurement": "promoter activity interaction Z-score", "setting": "[7]; [16]", "value": "-0.128 ± 1"}, {"measurement": "promoter activity interaction Z-score", "setting": "[7]; [17]", "value": "-0.647 ± 0.99"}, {"measurement": "promoter activity interaction Z-score", "setting": "[7]; [18]", "value": "0.287 ± 1"}, {"measurement": "promoter activity interaction Z-score", "setting": "[7]; [19]", "value": 0.606}, {"measurement": "promoter activity interaction Z-score", "setting": "[7]; [20]", "value": -0.887}, {"measurement": "promoter activity interaction Z-score", "setting": "[7]; [21]", "value": "2.55 ± 1.9"}]}
